Test results: PubChem BioAssay (Tox21)
Inconclusive results are not listed. A number with no mark means an inactive call. The call rests on the fitted dose curve; in most records, active means well fitted activation curve with a large enough effect in the signal ratio in the repeat runs (not every such curve was filed as active); inconclusive means weak or mixed curves; inactive means flat fitted curve, though single readings scatter; the % refers to the signal ratio.

Test: qHTS assay to identify small molecule agonists of the TGF-beta/Smad signaling pathway (AID 1346859)
Conditions: SBE-bla HEK293T, TGF-beta/Smad beta-lactamase reporter, 5 h; series mostly up to 76.8 µM; activation: at the top concentration
Summary of the method: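 SBE-bla HEK 293T, 4,000 cells/well, plated o/n; cpd in DMSO, 5 hr, 37 C/5% CO2; B/G FRET substrate 2 hr RT; ex 405, em 460/530 nm.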
On the % scale 0 is the no-effect control and ±100 the full control effect.

Structure (SMILES) | activation
Cc1c(Nc2ncccc2C(=O)O)cccc1C(F)(F)F | -2.63% [at 35.3 µM]
O=Cc1ccc(Cl)c([N+](=O)[O-])c1 | -2.29%
CC(=O)OCC(=O)[C@@]1(O)CC[C@H]2[C@@H]3CCC4=CC(=O)C=C[C@]4(C)[C@@]3(F)[C@@H](O)C[C@@]21C | 4.88% [at 35.3 µM]
CO[C@@H]1COCC[C@@H]1N[C@@H]1CC[C@@](C(=O)N2CCc3ncc(C(F)(F)F)cc3C2)(C(C)C)C1 | -4.1%
CCCCCCCCS | 1.66%
O=C1c2ccccc2C(=O)C1c1ccc2cc(S(=O)(=O)O)cc(S(=O)(=O)O)c2n1 | -0.704%
O=C1c2ccccc2C(=O)C1c1ccc2ccccc2n1 | -3.89% [at 35.3 µM]
COc1ccc(/C=C/S(=O)(=O)NC(=O)c2ccc(C)cc2Cl)cc1 | -3.19%
CCCCCCCCOCCCN | 3.21%
S=c1[nH][nH]c(=S)s1 | 2.66%
CC(C)(O)C(=O)O | 0.306%
CC(C(=O)O)c1ccc(/C=C2\CCCCC2=O)cc1 (stereo unspecified) | -6.45% [at 35.3 µM]
CC1=CC(=C(c2ccc(N)cc2)c2ccc(N)cc2)C=CC1=N | 8.28% [at 6.97 µM]
Cc1c(Cl)cccc1[N+](=O)[O-] | -0.113%
O=C(O)c1ccc(O)c(O)c1 | 3.26%
CC(C)NC(=O)c1ccccc1N | 1.67%
CC1=C(C)C(=O)C(CCCCC#CCCCC#CCO)=C(C)C1=O | -0.324% [at 35.3 µM]
CC(=O)c1cccnc1 | -0.282%

Structure (SMILES) | activation
CC(C)C/C=C(\C=O)c1ccccc1 | -0.0538%
CC(=O)c1ccc(Cl)c(Cl)c1Cl | -3.04%
[O-][n+]1ccc(Cl)cc1 | -1.53%
COC(=O)C(C)(C)C | 2.65%
C/C(=C\C(C)CC(C)CC(C)C)C1CC(=O)OC1=O (stereo unspecified) | -0.131%
O=C(O)c1cccc(C(=O)O)c1C(=O)O | 0.438%
C[C@H](CN1CCCC1)C(=O)c1ccc(C(F)(F)F)cc1 | -3.44% [at 35.3 µM]
CCc1cnc(C(=O)O)c(C(=O)O)c1 | 0.353%
NC(=O)c1ccccc1C(N)=O | 0.232%
Cc1cccc(C)c1NC(=O)CN1CCCC1 | 0.259% [at 35.3 µM]
O=C(NC1CCN(CCc2c[nH]c3ccccc23)CC1)c1ccccc1 | -2.01% [at 35.3 µM]
O=C(O)c1ccc2cc(O)ccc2c1 | -5.2%
Nc1cccc2c(=O)[nH][nH]c(=O)c12 | 0.446%
CCC(CC)C(=O)O | 1.07%
SCCOCCOCCS | 1.08%
Oc1ccc(CCNCCCCCCNCCc2ccccc2)cc1O | 2.26% [at 35.3 µM]
C=CC(C)(O)CC/C=C(/C)CCC=C(C)C (stereo unspecified) | 1.53%
CCN(CC)CC(=O)OCC(=O)[C@@]1(O)CC[C@H]2[C@@H]3CCC4=CC(=O)CC[C@]4(C)[C@H]3[C@@H](O)C[C@@]21C | 1.18% [at 35.3 µM]
